Measurements taken from PubChem BioAssay (Tox21).
“And” between values parts separate entries of the source, which are not always exact repeats. Equal entries are not always repeated. Results filed as inconclusive are left out. More than one record can exist for a structure, and the calls need not agree. The source made the active and inactive calls. Unless noted, calls come from the whole dose curve; as a rule, active = well fitted curve in the direction sought with a large enough effect in the repeat runs; inconclusive = weak or mixed curves; inactive = no such curve, though single readings can be large; an effect the other way counts as inactive or inconclusive.

How the values were obtained:
[1] = Human pregnane X receptor (PXR) small molecule agonists, qHTS cell viability counter screen (AID 1346977); note: nearly all actives have a fitted effect of over 50% in size; note: potency is the fitted concentration of half-maximal effect
How it was run: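 PXR-Luc HepG2 cells (2,000/well, 5% charcoal-stripped FBS) preincubated 5 hr, then exposed to compounds 24 hr at 37 C. Viability read in the same wells by CellTiter-Fluor fluorescence, reagent added at 23 hr, 1 hr incubation.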

[2] = Caspase-3/7 induction in HepG2 cells by small molecules, qHTS assay (AID 1346978); note: nearly all actives have a fitted effect of over 15% in size
How it was run: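 Wild-type HepG2 cells (2,000/well) were settled 5 h at 37 C, 5% CO2, then exposed to compounds in DMSO for 17 h. Caspase-3/7 activity was read by luminescence 30 min after adding Caspase-Glo 3/7 reagent at room temperature.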

[3] = Caspase-3/7 induction in HepG2 cells by small molecules, qHTS cell viability counter screen (AID 1346981); note: nearly all actives have a fitted effect of over 30% in size; note: potency is the fitted concentration of half-maximal effect
How it was run: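 Treatment of HepG2 cells with DMSO-delivered compounds ran 16 hr at 37 C following a 5-hr pre-incubation of 2,000 cells/well. CellTiter-Fluor fluorescence, read after 1 hr, served as the viability measure in a qHTS format.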

[4] = biological target: Acetylcholinesterase (Homo sapiens) (UniProt P22303); assay: Acetylcholinesterase (AChE) small molecule antagonists: colormetric cell-based qHTS assay (AID 1347395; calls by dose curve; note: nearly all actives have a fitted effect of over 30% in size; note: potency is the fitted concentration of half-maximal effect)
Acetylcholinesterase (Homo sapiens), sequence (P22303 whole entry, looked up): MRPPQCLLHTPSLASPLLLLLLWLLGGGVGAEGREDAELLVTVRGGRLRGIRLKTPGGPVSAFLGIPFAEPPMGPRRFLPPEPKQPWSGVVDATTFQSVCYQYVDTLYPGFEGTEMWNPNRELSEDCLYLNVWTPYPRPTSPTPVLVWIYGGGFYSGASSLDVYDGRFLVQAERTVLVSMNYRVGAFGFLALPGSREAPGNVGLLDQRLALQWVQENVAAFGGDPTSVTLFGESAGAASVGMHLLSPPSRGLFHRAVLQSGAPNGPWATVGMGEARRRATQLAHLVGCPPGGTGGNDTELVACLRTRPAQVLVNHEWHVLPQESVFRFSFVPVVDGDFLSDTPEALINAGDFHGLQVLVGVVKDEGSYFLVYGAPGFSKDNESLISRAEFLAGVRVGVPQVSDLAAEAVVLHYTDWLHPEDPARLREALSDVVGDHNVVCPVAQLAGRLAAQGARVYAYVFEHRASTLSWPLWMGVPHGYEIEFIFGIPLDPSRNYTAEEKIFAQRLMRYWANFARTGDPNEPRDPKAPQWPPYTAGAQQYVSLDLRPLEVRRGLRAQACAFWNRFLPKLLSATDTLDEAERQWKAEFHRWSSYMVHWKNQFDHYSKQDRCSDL
How it was run: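 SH-SY5Y cells attached overnight, exposed to compound 30 min at 37 C, then given DTNB/acetylthiocholine; after 90 min at 37 C, colorimetric thiocholine read gives cellular AChE activity.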

[5] = biological target: Acetylcholinesterase (Homo sapiens) (UniProt P22303); assay: Acetylcholinesterase (AChE) small molecule antagonists: fluorescence cell-based qHTS assay (AID 1347398; calls by dose curve; note: nearly all actives have a fitted effect of over 50% in size; note: potency is the fitted concentration of half-maximal effect); conditions: Potency: AChE activity; outcome: AChE activity
How it was run: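 Using neuroblastoma SH-SY5Y cells as the enzyme source, test chemicals are preincubated 30 min at 37 C; AChE-driven acetylthiocholine cleavage is then quantified by thiocholine-dependent Thiolite Green fluorescence after 40 min at room temperature.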

[6] = biological target: Acetylcholinesterase (Homo sapiens) (UniProt P22303); assay: Acetylcholinesterase (AChE) small molecule antagonists: enzyme-based qHTS assay with human liver microsomes (AID 1347399; calls by dose curve; note: nearly all actives have a fitted effect of over 60% in size; note: potency is the fitted concentration of half-maximal effect); conditions: Potency: qHTS inhibition; outcome: qHTS inhibition
How it was run: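 Recombinant human AChE (50 mU/mL in the enzyme mix) and human liver microsomes (0.25 mg/mL final) were preincubated with compound and NADPH (0.25 mg/mL final) for 30 min at 37 C. Acetylthiocholine/DTNB was then added; thiocholine was read colorimetrically after 10 min at room temperature.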

[7] = biological target: Voltage-gated inwardly rectifying potassium channel KCNH2 (Homo sapiens) (UniProt Q12809); assay: Human Ether-a-go-go-Related Gene (hERG) channel small molecule antagonists: fluorescence cell-based qHTS assay (AID 1671200); note: nearly all actives have a fitted effect of over 50% in size; note: potency is the fitted concentration of half-maximal effect
Voltage-gated inwardly rectifying potassium channel KCNH2 (Homo sapiens), sequence (Q12809 whole entry, looked up): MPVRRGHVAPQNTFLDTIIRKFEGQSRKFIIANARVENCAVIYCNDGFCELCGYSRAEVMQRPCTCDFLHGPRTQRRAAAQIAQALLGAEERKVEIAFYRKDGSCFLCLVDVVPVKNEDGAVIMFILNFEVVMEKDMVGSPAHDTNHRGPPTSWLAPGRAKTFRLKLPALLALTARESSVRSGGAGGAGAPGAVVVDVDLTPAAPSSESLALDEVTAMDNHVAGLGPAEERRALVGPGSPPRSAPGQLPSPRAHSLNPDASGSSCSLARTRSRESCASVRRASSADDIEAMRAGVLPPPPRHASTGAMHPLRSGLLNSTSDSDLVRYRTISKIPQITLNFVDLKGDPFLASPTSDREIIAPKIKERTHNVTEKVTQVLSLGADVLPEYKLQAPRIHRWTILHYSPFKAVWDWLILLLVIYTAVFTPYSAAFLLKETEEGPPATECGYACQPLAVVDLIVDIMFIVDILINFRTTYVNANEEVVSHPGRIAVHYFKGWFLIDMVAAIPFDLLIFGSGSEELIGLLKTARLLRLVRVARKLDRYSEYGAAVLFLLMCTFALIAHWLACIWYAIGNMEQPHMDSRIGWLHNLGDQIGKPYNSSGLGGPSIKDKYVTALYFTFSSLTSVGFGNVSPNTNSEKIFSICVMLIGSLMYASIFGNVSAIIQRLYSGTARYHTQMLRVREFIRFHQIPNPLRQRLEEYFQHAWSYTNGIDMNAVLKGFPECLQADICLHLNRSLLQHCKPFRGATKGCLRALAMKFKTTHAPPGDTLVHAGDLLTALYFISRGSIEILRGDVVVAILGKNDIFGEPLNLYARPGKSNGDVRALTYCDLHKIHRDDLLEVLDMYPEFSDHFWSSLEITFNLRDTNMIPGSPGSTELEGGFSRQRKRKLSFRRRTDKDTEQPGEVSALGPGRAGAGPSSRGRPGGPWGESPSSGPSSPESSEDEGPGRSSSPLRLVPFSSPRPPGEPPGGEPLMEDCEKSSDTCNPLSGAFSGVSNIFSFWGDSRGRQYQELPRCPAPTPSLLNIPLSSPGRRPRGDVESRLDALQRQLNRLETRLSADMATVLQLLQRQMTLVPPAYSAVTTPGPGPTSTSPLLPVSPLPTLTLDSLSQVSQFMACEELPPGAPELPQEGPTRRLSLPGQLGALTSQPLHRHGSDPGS
How it was run: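 hERG-U2OS cells plated overnight at 37 C, loaded with FluxOR II dye 1 h at RT in dark; after 10 min, thallium stimulus added. Fluorescence (480/540 nm) read kinetically for 2 min at 1 s intervals.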

[8] = Caspase-3/7 induction in CHO-K1 cells by small molecules, qHTS assay (AID 1346980); note: nearly all actives have a fitted effect of over 15% in size
How it was run: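 Wild-type cells were seeded at 1,500 per well and settled 5 hr at 37 C, 5% CO2, then exposed to DMSO-dissolved compounds for 17 hr. Caspase-Glo 3/7 reagent was added, and luminescence was read after 30min at room temperature.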

[9] = biological target: Acetylcholinesterase (Homo sapiens) (UniProt P22303); assay: Acetylcholinesterase (AChE) small molecule antagonists: enzyme-based qHTS assay (AID 1347397; calls by dose curve; note: nearly all actives have a fitted effect of over 55% in size; note: potency is the fitted concentration of half-maximal effect); conditions: Potency: AChE enzyme activity inhibition; outcome: AChE enzyme activity inhibition
How it was run: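 Compound or DMSO vehicle was pin-transferred onto recombinant human AChE (50 mU/mL as dispensed) and left 30 min at room temperature. Acetylthiocholine with DTNB then started the reaction, read colorimetrically 10 min later.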

[10] = biological target: Cytochrome P450 2D6 (Homo sapiens) (UniProt P10635); assay: Cytochrome P450 Family 2 Subfamily D Member 6 (CYP2D6) small molecule antagonists: luciferase reporter qHTS assay (AID 1671196); note: nearly all actives have a fitted effect of over 50% in size; note: potency is the fitted concentration of half-maximal effect
Cytochrome P450 2D6 (Homo sapiens), sequence (P10635 whole entry, looked up): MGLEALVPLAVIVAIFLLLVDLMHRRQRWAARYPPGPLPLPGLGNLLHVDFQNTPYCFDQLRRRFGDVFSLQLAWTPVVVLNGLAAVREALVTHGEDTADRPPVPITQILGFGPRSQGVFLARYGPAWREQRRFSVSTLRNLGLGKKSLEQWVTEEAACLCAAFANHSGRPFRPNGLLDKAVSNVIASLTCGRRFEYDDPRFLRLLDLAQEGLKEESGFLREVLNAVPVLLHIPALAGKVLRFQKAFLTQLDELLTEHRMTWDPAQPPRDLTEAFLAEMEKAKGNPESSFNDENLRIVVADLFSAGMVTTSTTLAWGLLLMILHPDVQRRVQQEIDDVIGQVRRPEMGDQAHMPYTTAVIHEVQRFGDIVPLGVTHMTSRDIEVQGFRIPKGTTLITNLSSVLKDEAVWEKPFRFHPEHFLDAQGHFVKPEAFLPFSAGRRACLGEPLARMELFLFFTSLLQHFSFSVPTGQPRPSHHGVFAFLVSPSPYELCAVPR
How it was run: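 Chemicals tested for interference with CYP2D6 activity; proluciferin substrate, NADPH regeneration, 1 h at room temperature, luminescent detection.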

[11] = biological target: Cytochrome P450 2C19 (Homo sapiens) (UniProt P33261); assay: Cytochrome P450 Family 2 Subfamily C Member 19 (CYP2C19) small molecule antagonists: luciferase reporter qHTS assay (AID 1671197); note: nearly all actives have a fitted effect of over 65% in size; note: potency is the fitted concentration of half-maximal effect
Cytochrome P450 2C19 (Homo sapiens), sequence (P33261 whole entry, looked up): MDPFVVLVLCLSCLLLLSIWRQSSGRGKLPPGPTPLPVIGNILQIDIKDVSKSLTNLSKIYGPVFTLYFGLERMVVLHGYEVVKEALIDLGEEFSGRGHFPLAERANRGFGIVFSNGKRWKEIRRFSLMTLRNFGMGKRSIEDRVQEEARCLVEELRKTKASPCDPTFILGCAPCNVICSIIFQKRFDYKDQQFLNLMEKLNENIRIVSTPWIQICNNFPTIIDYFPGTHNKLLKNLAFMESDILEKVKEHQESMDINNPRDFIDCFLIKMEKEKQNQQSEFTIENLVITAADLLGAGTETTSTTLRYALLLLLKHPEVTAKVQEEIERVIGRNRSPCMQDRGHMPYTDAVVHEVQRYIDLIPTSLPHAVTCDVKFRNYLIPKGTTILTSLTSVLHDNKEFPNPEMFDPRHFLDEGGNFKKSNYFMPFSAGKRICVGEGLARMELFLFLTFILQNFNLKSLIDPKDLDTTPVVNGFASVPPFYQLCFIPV
How it was run: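 CYP2C19 P450-Glo, 1536-well qHTS. Cpd + enzyme/proluciferin substrate 10 min RT; + NADPH regen, 37C 1 h; stop with luciferin detection reagent, 20 min RT, luminescence (RLU). Pos ctrl ketoconazole.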

[12] = biological target: Cytochrome P450 1A2 (Homo sapiens) (UniProt P05177); assay: Cytochrome P450 Family 1 Subfamily A Member 2 (CYP1A2) small molecule antagonists: luciferase reporter qHTS assay (AID 1671199); note: nearly all actives have a fitted effect of over 50% in size; note: potency is the fitted concentration of half-maximal effect
Cytochrome P450 1A2 (Homo sapiens), sequence (P05177 whole entry, looked up): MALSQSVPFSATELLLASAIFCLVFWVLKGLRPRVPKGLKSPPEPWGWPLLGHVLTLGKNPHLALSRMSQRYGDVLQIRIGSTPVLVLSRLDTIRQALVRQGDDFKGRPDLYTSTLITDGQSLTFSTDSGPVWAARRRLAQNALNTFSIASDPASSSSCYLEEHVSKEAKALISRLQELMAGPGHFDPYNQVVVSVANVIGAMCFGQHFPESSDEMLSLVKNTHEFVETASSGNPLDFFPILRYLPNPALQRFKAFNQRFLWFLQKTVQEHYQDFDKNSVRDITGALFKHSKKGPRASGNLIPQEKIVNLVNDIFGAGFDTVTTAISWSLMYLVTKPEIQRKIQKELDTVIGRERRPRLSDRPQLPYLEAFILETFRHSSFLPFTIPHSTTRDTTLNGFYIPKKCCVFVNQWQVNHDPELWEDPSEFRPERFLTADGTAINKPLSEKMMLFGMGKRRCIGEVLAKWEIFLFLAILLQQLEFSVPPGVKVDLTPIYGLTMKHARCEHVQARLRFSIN
How it was run: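 Read-out is luminescence from luciferin detection reagent (20 min) proportional to CYP1A2 activity; compounds in DMSO preincubated 10 min with enzyme and proluciferin substrate, then NADPH regeneration solution, 1 h, room temperature.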

[13] = biological target: Cytochrome P450 3A4 (Homo sapiens) (UniProt P08684); assay: Cytochrome P450 Family 3 Subfamily A Member 4 (CYP3A4) small molecule antagonists: luciferase reporter qHTS assay (AID 1671201); note: nearly all actives have a fitted effect of over 50% in size; note: potency is the fitted concentration of half-maximal effect
Cytochrome P450 3A4 (Homo sapiens), sequence (P08684 whole entry, looked up): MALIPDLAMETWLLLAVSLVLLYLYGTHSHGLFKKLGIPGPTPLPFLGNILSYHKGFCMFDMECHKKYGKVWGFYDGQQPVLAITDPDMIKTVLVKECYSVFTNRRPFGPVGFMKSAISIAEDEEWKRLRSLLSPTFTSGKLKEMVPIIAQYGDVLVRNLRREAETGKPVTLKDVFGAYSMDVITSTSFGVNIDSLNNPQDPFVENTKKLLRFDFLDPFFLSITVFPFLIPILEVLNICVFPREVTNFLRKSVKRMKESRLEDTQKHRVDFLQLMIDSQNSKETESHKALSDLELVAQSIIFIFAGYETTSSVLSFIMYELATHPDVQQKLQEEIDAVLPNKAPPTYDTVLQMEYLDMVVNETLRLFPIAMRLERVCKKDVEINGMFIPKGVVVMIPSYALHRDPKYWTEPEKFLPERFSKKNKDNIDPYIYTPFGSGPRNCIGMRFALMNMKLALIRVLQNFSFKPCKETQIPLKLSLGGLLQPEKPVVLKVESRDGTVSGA
How it was run: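 P450-Glo CYP3A4 luminescent assay: compounds preincubated 10 min at room temperature with enzyme and proluciferin substrate, NADPH regeneration added, 1 h room-temperature reaction, stopped with luciferin detection reagent; luminescence read after 20 min. Ketoconazole positive control.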

[14] = biological target: Nuclear receptor subfamily 1 group I member 2 (Homo sapiens) (UniProt O75469); assay: Human pregnane X receptor (PXR) small molecule agonists, qHTS assay (AID 1346982); note: nearly all actives have a fitted effect of over 35% in size; note: potency is the fitted concentration of half-maximal effect
Nuclear receptor subfamily 1 group I member 2 (Homo sapiens), sequence (O75469 whole entry, looked up): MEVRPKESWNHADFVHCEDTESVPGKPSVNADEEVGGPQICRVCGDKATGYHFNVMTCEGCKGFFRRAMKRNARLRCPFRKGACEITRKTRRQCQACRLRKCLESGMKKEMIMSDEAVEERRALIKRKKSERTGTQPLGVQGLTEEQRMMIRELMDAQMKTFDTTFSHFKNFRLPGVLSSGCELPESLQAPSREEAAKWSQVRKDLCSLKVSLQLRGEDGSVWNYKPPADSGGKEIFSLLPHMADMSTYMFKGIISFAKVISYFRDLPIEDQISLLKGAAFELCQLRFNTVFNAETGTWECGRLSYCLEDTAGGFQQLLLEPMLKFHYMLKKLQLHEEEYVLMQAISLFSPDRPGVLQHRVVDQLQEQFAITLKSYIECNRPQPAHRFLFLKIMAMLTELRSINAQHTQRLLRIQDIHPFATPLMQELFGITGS
How it was run: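 Stable HepG2 line reporting PXR-mediated CYP3A4 expression via luciferase. Treatment: 24 hr with compounds in DMSO at 37 C. Detection: ONE-Glo luminescence.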

[15] = biological target: Cytochrome P450 2C9 (Homo sapiens) (UniProt P11712); assay: Cytochrome P450 Family 2 Subfamily C Member 9 (CYP2C9) small molecule antagonists: luciferase reporter qHTS assay (AID 1671198); note: nearly all actives have a fitted effect of over 50% in size; note: potency is the fitted concentration of half-maximal effect
Cytochrome P450 2C9 (Homo sapiens), sequence (P11712 whole entry, looked up): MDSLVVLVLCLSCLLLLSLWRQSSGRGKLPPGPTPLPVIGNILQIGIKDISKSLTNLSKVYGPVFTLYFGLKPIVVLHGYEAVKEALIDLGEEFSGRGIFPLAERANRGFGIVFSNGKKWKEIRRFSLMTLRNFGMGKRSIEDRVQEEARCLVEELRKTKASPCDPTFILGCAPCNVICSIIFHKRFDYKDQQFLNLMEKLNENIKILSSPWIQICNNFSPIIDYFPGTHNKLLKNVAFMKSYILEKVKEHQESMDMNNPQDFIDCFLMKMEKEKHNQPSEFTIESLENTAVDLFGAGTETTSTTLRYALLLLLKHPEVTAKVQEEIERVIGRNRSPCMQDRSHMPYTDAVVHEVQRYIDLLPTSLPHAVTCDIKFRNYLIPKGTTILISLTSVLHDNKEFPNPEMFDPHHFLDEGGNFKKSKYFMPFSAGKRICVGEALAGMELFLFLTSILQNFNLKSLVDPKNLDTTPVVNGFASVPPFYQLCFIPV
How it was run: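 CYP2C9 activity was measured with a P450-Glo proluciferin substrate. Enzyme–substrate mix was held with compound for 10 min at room temperature, then NADPH regeneration solution was added for 1 h at 37C. Luciferin product was read as luminescence.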

[16] = biological target: Nuclear receptor subfamily 1 group I member 2 (Rattus norvegicus) (UniProt Q9R1A7); assay: Rat pregnane X receptor (rPXR) activation by small molecules, qHTS assay (AID 1346983); conditions: rPXR luciferase reporter cells, One-Glo luminescence, 24 h; stronger effect = higher value; note: nearly all actives have a fitted effect of over 20% in size
How it was run: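 Cell-based rPXR luciferase reporter assay, 2,000 cells per well, rested 5hr at 37 C before compound addition in DMSO, then 24 hr at 37 C. One-Glo reagent was added and luminescence read after 30 min at room temperature.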

[17] = biological target: Nuclear receptor subfamily 1 group I member 2 (Homo sapiens) (UniProt O75469); assay: CYP3A4 induction through human pregnane X receptor (PXR) by small molecules, qHTS assay (AID 1346984); note: nearly all actives have a fitted effect of over 40% in size
How it was run: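 After 24 h at 37C with compound, DPX-2 cells (HepG2, co-transfected PXR response element and CYP3A4 promoter-luciferase) got 3uM final P450-Glo Luciferin-IPA for 3 h; One-Glo luminescence followed.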

[18] = biological target: Nuclear receptor subfamily 1 group I member 2 (Homo sapiens) (UniProt O75469); assay: Human pregnane X receptor (PXR) activation by small molecules, qHTS assay (AID 1346985); note: nearly all actives have a fitted effect of over 40% in size
How it was run: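 DPX-2 cells (HepG2 co-transfected with a PXR response element and a CYP3A4-promoter luciferase construct) were seeded at 2,000 per well, rested 5 hr at 37C, then exposed to DMSO-dissolved compounds for 24 hr. Activation was read as luciferase luminescence.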

[19] = Caspase-3/7 induction in CHO-K1 cells by small molecules, qHTS cell viability counter screen (AID 1346979); note: nearly all actives have a fitted effect of over 35% in size
How it was run: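 Wild-type CHO-K1 cells (1,500/well) treated with compound after 5 h plating; after 16 h at 37C, viability read as CellTiter-Fluor fluorescence following 1 h reagent incubation, in the same wells as the caspase read.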
% is set by controls: 0 for no effect and ±100 for the full control effect.

COc1ccc(CN2CCNCC2)c(OC)c1OC
inactive: Potency [1] | outcome [2] | Potency [3] | Potency [4] | Potency [5] | Potency [6] | Potency [7]

CCOC(=O)C(SP(=S)(OC)OC)c1ccccc1 (stereo not given)
active: Potency [4] 31.7 µM | Potency [9] 71 µM | Potency [5] 22.4 µM | Potency [10] 44.8 µM | Potency [11] 0.283 µM | Potency [12] 3.17 µM | Potency [13] 2.83 µM
inactive: Potency [1] | outcome [2] | outcome [8] | Potency [3]

c1ccc2c(c1)CCNC2
active: Potency [10] 7.28 µM | Potency [11] 57.9 µM | Potency [15] 32.5 µM
inactive: Potency [1] | outcome [2] | Potency [3] | Potency [14] | Potency [4] | Potency [9] | Potency [5] | Potency [6]

O=C1C2CC=CCC2C(=O)N1SC(Cl)(Cl)Cl (stereo not given)
inactive and 21.3 µM (active): Potency [1]
active: Potency [10] 78.3 µM | Potency [11] 39.8 µM and 8.79 µM | Potency [15] 31.6 µM and 4.94 µM | Potency [12] 31.6 µM and 22.1 µM
inactive: outcome [2] | Potency [14] | max activation [16] -17% | Potency [17] | Potency [18] | Potency [4] | Potency [9] | Potency [5] | Potency [6]
inactive and 60.1 µM (active): Potency [3]
inactive and 48.2 µM (active): Potency [7]

CCCCCCCCSC(=O)Oc1cc(Cl)nnc1-c1ccccc1
inactive: Potency [1] | outcome [2] | outcome [8] | Potency [3] | Potency [4] | Potency [6] | Potency [7] | Potency [13]
active: Potency [15] 35.6 µM

O=C(Cl)c1ccccc1
active: Potency [11] 41.1 µM
inactive: Potency [1] | outcome [2] | outcome [8] | Potency [3] | Potency [14] | Potency [4] | Potency [6] | Potency [10] | Potency [12] | Potency [7] | Potency [13]

CS(=O)(=O)c1ccc(C(=O)C2C(=O)CCCC2=O)c(Cl)c1COCC(F)(F)F
active: Potency [4] 28.3 µM
inactive: Potency [1] | outcome [2] | outcome [8] | Potency [3] | Potency [14] | Potency [9] | Potency [6] | Potency [11] | Potency [12] | Potency [7]

CC1N=C(N)OC1c1ccccc1 (stereo not given)
active: Potency [10] 9.81 µM
inactive: outcome [2] | Potency [19] | Potency [3] | Potency [14] | Potency [4] | Potency [9] | Potency [5] | Potency [6] | Potency [11] | Potency [15] | Potency [12] | Potency [7] | Potency [13]

CCN1CCCC1CNC(=O)C(O)(c1ccccc1)c1ccccc1 (stereo not given)
active: Potency [10] 4.9 µM | Potency [13] 4.9 µM
inactive: Potency [1] | outcome [2] | outcome [8] | Potency [3] | Potency [14] | Potency [4] | Potency [6] | Potency [11] | Potency [15] | Potency [12]

O=[N+]([O-])c1cccc(CCl)c1
inactive: Potency [1] | outcome [2] | outcome [8] | Potency [3] | Potency [7]

CNC(=O)Oc1cc(C)c(N(C)C)c(C)c1
active: Potency [14] 30.6 µM | Potency [4] 2.52 µM | Potency [5] 0.797 µM | Potency [6] 12.6 µM | Potency [11] 79.7 µM | Potency [12] 10 µM
inactive: Potency [1] | outcome [2] | outcome [8] | Potency [3] | Potency [7] | Potency [13]
